Rows were chosen to be rich in hits. Some 1.6% of all compounds tested hit in one or more screens of this group.
KCNQ2 pot: potentiators of rat KCNQ2 potassium channel; O88943; CHO-K1 KCNQ2, FluxOR thallium flux fluorescence; stronger effect = higher value; B-score at 10 µM; actives 0.54% (n = 310,000); AID 2239;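 active means fluorescence ratio B-score at least 3 SD of library B-scores, with initial fluorescence B-score within 3 of them, cut at about 5.3 in these data; same plate scores as AID 2156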;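 further: B-score of peak minus minimum over baseline fluorescence ratio after K+ and Tl+ stimulus; positive B-score means potentiation of KCNQ2 with more thallium influx and brighter signal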
KCNQ2 inh: KCNQ2 (rat) channel inhibition; O88943; CHO-K1 KCNQ2, FluxOR thallium flux, 20 min; stronger effect = lower value; B-score at 10 µM; actives 1.1% (n = 310,000);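 active means fluorescence ratio B-score at most minus 3 library SDs, with starting brightness B-score within 2 library SDs, cut at about -5.5 in these data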
Kir21 conf inh: confirmation of mouse Kir2.1 potassium channel inhibitors; Kir2.1-expressing cells, FluxOR thallium flux fluorescence; stronger effect = lower value; shares compounds with KCNQ2 pot; actives 41% (n = 2,300); Tl flux remaining, % of negative control (stronger effect = lower value), % at 10 µM;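 active means Primary-screen hit whose thallium flux fell at least 3 control SD below untreated wells in both duplicates, with normal baseline fluorescence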
Target sequence (P35561 whole entry, looked up): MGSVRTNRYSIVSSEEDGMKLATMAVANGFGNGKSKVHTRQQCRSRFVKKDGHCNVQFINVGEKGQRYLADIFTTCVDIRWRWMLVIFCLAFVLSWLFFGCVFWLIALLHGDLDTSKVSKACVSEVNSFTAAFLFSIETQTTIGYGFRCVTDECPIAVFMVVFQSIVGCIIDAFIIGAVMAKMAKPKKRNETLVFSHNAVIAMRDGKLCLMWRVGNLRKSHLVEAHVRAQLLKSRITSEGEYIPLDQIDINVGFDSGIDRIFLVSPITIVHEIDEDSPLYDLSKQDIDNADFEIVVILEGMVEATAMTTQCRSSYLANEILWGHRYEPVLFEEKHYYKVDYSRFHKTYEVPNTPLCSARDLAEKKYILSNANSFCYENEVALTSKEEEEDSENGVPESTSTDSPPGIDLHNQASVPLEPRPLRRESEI
HEK293 ctr: parental HEK293 activity in Kir2.1 inhibitor counter-screen; AID 2105; parental HEK293 cells, FluxOR thallium flux fluorescence; 0% = unstimulated blank wells; FluxOR signal as % of negative control (100 = no effect), % at 10 µM; shares compounds with KCNQ2 pot; actives 19% (n = 2,300);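 active means dye signal at least 3 control SD above or below untreated wells in both duplicates, raw fluorescence within 3, either direction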;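 further: percent is based on the flux ratio of peak minus minimum fluorescence over baseline F0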
CHO-K1 Tl ctr: alters thallium flux in parental CHO-K1 cells, KCNQ2 counter-screen; actives 43% (n = 1,200); shares compounds with KCNQ2 pot; FluxOR thallium flux fluorescence; zero = vehicle mean+3SD, 100% = vehicle-minus-blank window; activity increase over 3SD of controls, % at 10 µM; AID 2282;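 active means signal rise of at least 3 SD above the untreated control mean, in both duplicate wells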;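 further: counter screen of KCNQ2 potentiator hits so any rise reflects channel-independent effects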
KCNQ1 pot spec: human KCNQ1 counter-target activity of KCNQ2 potentiators; activation over 3SD threshold, % at 10 µM; actives 28% (n = 1,200); shares compounds with KCNQ2 pot; CHO KCNQ1 stable, FluxOR thallium flux fluorescence; beyond 3SD, as % of vehicle-control signal;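 active means fluorescence ratio rise of at least 3 SD of vehicle wells above their mean, in both replicate wells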
KCNQ2 pot conf: rat KCNQ2 channel potentiator confirmation. AID 2287. actives 68% (n = 1,200). CHO-KCNQ2 cells, FluxOR thallium flux fluorescence. potentiation, less the hit threshold, % at 10 µM. shares compounds with KCNQ2 pot;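 active means fluorescence ratio rising 3 SD or more over the vehicle control mean in both replicates, plus primary screen hit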;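 further: peak minus minimum thallium fluorescence divided by baseline after K/Tl stimulus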
Kir21 spec: selectivity of KCNQ2 potentiators: effect on mouse Kir2.1; shares compounds with KCNQ2 pot; HEK293 Kir2.1, FluxOR thallium flux fluorescence; activity over 3SD threshold, % at 10 µM; actives 2% (n = 1,200); AID 2345;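 active means fluorescence ratio rise of at least 3 SD above the vehicle-control mean, seen in both replicates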
KCNQ2 W236L pot: KCNQ2 potentiators acting on retigabine-insensitive rat KCNQ2 W236L mutant; shares compounds with KCNQ2 pot; CHO KCNQ2-W236L, automated patch clamp current; current increase over 3SD of negative controls (%), stronger effect = higher value, % at 25 µM; actives 10% (n = 940);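 active means current increase at least 3 SD of the untreated controls above them in both duplicate recordings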
Of the large screens only hits and unclear results are named; the others gave an inactive call (follow-up assays come after a bar, where shown).

CC1=NN(CCC#N)C(=O)/C1=C/c1ccc(N(C)C)cc1	none
O=C(NC1CCOC1)c1cc(COc2cccc(C(F)(F)F)c2)on1 (centres undefined)	none (no result: KCNQ2 pot)
Cc1ccc2nc(C)c(C(=O)NN=C3CCN(C)CC3)n2c1	none
CCOC(=O)c1c(NC(=O)Cn2cnc3scc(-c4ccc(C)cc4)c3c2=O)sc(C)c1C	none (no result: KCNQ2 pot)
CC(C)(C)OC(=O)NCCCCC1=CC2=CC(=O)C(C)(OC(=O)c3cnc4ccccc4n3)C(=O)C2=CO1 (centres undefined)	none (no result: KCNQ2 pot)
CN1CCN(C(=O)C2=C[C@H](c3csc4ccccc34)C[C@H](OCc3ccc(CO)cc3)O2)CC1	none (no result: KCNQ2 pot)
COc1ccccc1CNC(=O)CCCn1nc(C)c2c(C)n(-c3ccc(C)cc3)nc2c1=O	none (no result: KCNQ2 pot)
Cc1cccc(OCC(O)CN2CCc3ccccc3C2)c1 (centres undefined)	none | Kir21 conf inh 42% | HEK293 ctr inactive
Cc1ccc(NC(=O)C2CC3CCC2C3)c(Br)c1 (centres undefined)	KCNQ2 pot 13.7 | Kir21 conf inh inactive | HEK293 ctr inactive | CHO-K1 Tl ctr 16.9 | KCNQ1 pot spec inactive | KCNQ2 pot conf 32.0 | Kir21 spec inactive | KCNQ2 W236L pot inactive
CCOC(=O)c1c(NS(C)(=O)=O)sc2c1CCC(C)C2 (centres undefined)	none | Kir21 conf inh inactive | HEK293 ctr 178.0%
Cc1ccc([N+](=O)[O-])c(OCCCN2CCC(Cc3ccccc3)CC2)c1	none (no result: KCNQ2 pot)
O=c1c2cc(Cl)ccc2nc(-c2ccc([N+](=O)[O-])cc2)n1O	KCNQ2 pot 9.7 | Kir21 conf inh inactive | HEK293 ctr 308% | CHO-K1 Tl ctr inactive | KCNQ1 pot spec inactive | KCNQ2 pot conf 42 | Kir21 spec inactive | KCNQ2 W236L pot inactive
CC(NC(=O)NC1CCCCC1)c1ccc2c(c1)OCO2 (centres undefined)	KCNQ2 pot 20.9 | Kir21 conf inh inactive | HEK293 ctr inactive | CHO-K1 Tl ctr 11.7 | KCNQ1 pot spec inactive | KCNQ2 pot conf 61.6 | Kir21 spec inactive | KCNQ2 W236L pot inactive
Cc1ccc([C@@H]2C3COCC=C3C(C#N)=C(N)C2(C#N)C#N)o1 (some centres undefined)	none (no result: KCNQ2 pot)
O=C1CSC(c2ccc(Cl)cc2)N1C1CCCCC1 (centres undefined)	none (no result: KCNQ2 pot) | Kir21 conf inh 64.0% | HEK293 ctr inactive
CCOC(=O)CNC(=O)COc1ccc(Cl)cc1Br	none (no result: KCNQ2 pot)
O=C(NCCc1ccccc1)c1ccc(CS(=O)(=O)c2ccc(Cl)cc2)o1	none
COC(=O)c1ccc(NC(=O)CSC2=Nc3ccccc3C3CC=NN23)cc1 (centres undefined)	none (no result: KCNQ2 pot)
C/C=C/c1ccc(OCC(O)CNCCc2ccc(OC)cc2)c(OC)c1 (centres undefined)	none (no result: KCNQ2 pot) | Kir21 conf inh inactive | HEK293 ctr inactive
O=c1c2ccccc2nc(SCc2ccccc2)n1CC1CCCO1 (centres undefined)	none (no result: KCNQ2 pot)
Cc1cc(C)c(C#N)c(SCC(=O)CC(=O)OC(C)C)n1	none (no result: KCNQ2 pot)
CCCCn1c(N)c(N(CC(C)C)C(=O)CC2CCCCC2)c(=O)[nH]c1=O	none (no result: KCNQ2 pot)
O=c1c2cc(Br)ccc2nc(-c2ccc([N+](=O)[O-])cc2)n1O	KCNQ2 pot 9.81 | Kir21 conf inh inactive | HEK293 ctr 383.0% | CHO-K1 Tl ctr inactive | KCNQ1 pot spec 64.6 | KCNQ2 pot conf 50.6 | Kir21 spec inactive | KCNQ2 W236L pot inactive
Cc1onc(-c2ccccc2)c1CNS(=O)(=O)c1cccc(Br)c1	none | Kir21 conf inh 52% | HEK293 ctr inactive
Cc1ccc(C)c(Nc2nn3c(=O)c4ccc(C(=O)NCc5cccnc5)cc4nc3s2)c1	none
COc1ccccc1CCNC(=O)COc1cccc2c1OC(C)(C)C2	none (no result: KCNQ2 pot) | Kir21 conf inh 50% | HEK293 ctr 62%
O=c1c2cc(Cl)ccc2nc(-c2ccccc2)n1O	KCNQ2 pot 6.54 | Kir21 conf inh inactive | HEK293 ctr 325.5% | CHO-K1 Tl ctr 5.6 | KCNQ1 pot spec 9.7 | KCNQ2 pot conf 37.5 | Kir21 spec inactive | KCNQ2 W236L pot inactive
Cn1c(COc2ccccc2)nnc1SCC(=O)NCc1ccccc1	none (no result: KCNQ2 pot)
O=C(NNS(=O)(=O)c1ccc(F)cc1)c1cc(Cl)ccc1O	none
Cc1ccc(C(=O)OCC(=O)Nc2sc3c(c2C#N)CCC3)cc1	none
Oc1c(CN2CCOCC2)cc(COCc2ccccc2)c2cccnc12	KCNQ2 pot 10.7 | Kir21 conf inh inactive | HEK293 ctr inactive | CHO-K1 Tl ctr inactive | KCNQ1 pot spec inactive | KCNQ2 pot conf 26.1 | Kir21 spec inactive | KCNQ2 W236L pot inactive
COc1ccc(C2=NOC(C(=O)Nc3ccc4c(c3)OCCO4)C2)c(OC)c1 (centres undefined)	none (no result: KCNQ2 pot)
COC(=O)c1cc(CNC(=O)Cc2ccsc2)ccc1OC	none
O=C(CSc1nnc(-c2cccnc2)n1Cc1ccco1)c1ccc2ccccc2c1	none (no result: KCNQ2 pot)
O=C(NCCCCc1ccccc1)Nc1cccc(F)c1	KCNQ2 pot 13.1 | Kir21 conf inh inactive | HEK293 ctr inactive | CHO-K1 Tl ctr inactive | KCNQ1 pot spec inactive | KCNQ2 pot conf 27.2 | Kir21 spec inactive | KCNQ2 W236L pot inactive
O=C(Nc1cccc(Cl)c1)Nc1nc(-c2ccc(Cl)cc2)cs1	none (no result: KCNQ2 pot)
O=C(COc1ccc2ccccc2c1Br)N1CCCCC1	KCNQ2 pot 13 | Kir21 conf inh inactive | HEK293 ctr inactive | CHO-K1 Tl ctr inactive | KCNQ1 pot spec inactive | KCNQ2 pot conf 30 | Kir21 spec inactive | KCNQ2 W236L pot inactive
C/C(=N\NC(=O)c1cc2ccccc2cc1O)c1cccs1	KCNQ2 pot 7.7 | Kir21 conf inh inactive | HEK293 ctr inactive | CHO-K1 Tl ctr 102 | KCNQ1 pot spec inactive | KCNQ2 pot conf inactive | Kir21 spec inactive
O=C1c2oc3ccccc3c(=O)c2C(c2cccnc2)N1CCCN1CCOCC1 (centres undefined)	none
O=C(Cc1cn2ccsc2n1)NCCc1ccc(F)cc1	none
COCCNC(=O)CC(NS(=O)(=O)c1ccc(NC(C)=O)cc1)C(C)C (centres undefined)	none
CCn1c(-c2ccccc2)c(C(=O)O)c2ccccc21	none

Screens deposited in PubChem by Johns Hopkins Ion Channel Center.
